{"source": "PubChem BioAssay (EPA / NIEHS)", "note": "The source made the active and inactive calls. How the source made its calls: active means hit-call score of the fitted dose curve at least 0.9, where 1 is the maximum; inactive means score below 0.9.", "data": [{"test": "CCTE_Mundy_HCI_Cortical_NOG_NeuriteCount: CCTE's Neurite Outgrowth Assay in rat cortical cells for Neurite Count, Mundy Lab (AID 2284212);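 further: cells fixed about two days after chemical exposure began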", "method": "CCTE_Mundy_HCI_Cortical_NOG is a multiplexed, cell-based-readout assay that uses rat primary cortical cells with measurements taken at 50.33 hours after chemical dosing in a microplate: 96-well plate.CCTE_Mundy_HCI_Cortical_NOG_NeuriteCount is one of four components of the CCTE_Mundy_HCI_Cortical_NOG assay. It measures neurite outgrowth related to the number of neurites using High Content Imaging of fluorescently labelled markers.[…] Using a type of morphology reporter, loss -of-signal activity can be used to understand developmental effects.\nExposure starts 2 hours post-plating by adding 10 ul of the working solution to 90 ul of media in the wells for a 1/10 dilution. Forty-eight hours after chemical treatment cells are fixed by direct addition of 100 ul of warm (37C) Dulbecco's phosphate buffered saline (DPBS) fixative solution containing 8% paraformaldehyde, 8% sucrose, and 0.1% of 3 mg/ml Hoechst 33342 into each well. Primary antibodies are prepared by dilution in Immunocytochemical Staining Buffer (ISB), 10X Dulbecco's PBS, 0.1% Saponin, 5% Bovine Serum Albumin, 0.5% NaN3 (Sodium Azide) and betaIII-tubulin (rabbit anti-betaIII-tubulin, 1:800) followed by Alexa Fluor-488 secondary (1:500) to label neuronal cell bodies and neurites. A Cellomics ArrayScan VTi HCS Reader is used for automated image acquisition and analysis of neurite outgrowth.", "values": [{"smiles": "CC(C)(C)C(=O)C(Oc1ccc(Cl)cc1)n1cncn1", "note": "(stereo not drawn)", "outcome": "inactive"}, {"smiles": "CCSC(=O)N1CCCCCC1", "outcome": "inactive"}, {"smiles": "Cc1c(COC(=O)[C@@H]2[C@H](/C=C(\\Cl)C(F)(F)F)C2(C)C)cccc1-c1ccccc1", "AC50": "27.8 µM (active)"}, {"smiles": "N#CN=C1SCCN1Cc1ccc(Cl)nc1", "outcome": "inactive"}, {"smiles": "C=C(C)CN(CC)c1c([N+](=O)[O-])cc(C(F)(F)F)cc1[N+](=O)[O-]", "AC50": "65.1 µM (active)"}, {"smiles": "COP(=S)(OC)SCn1nnc2ccccc2c1=O", "outcome": "inactive"}, {"smiles": "O=C(Nc1ccccc1-c1ccc(Cl)cc1)c1cccnc1Cl", "outcome": "inactive"}, {"smiles": "CO/N=C(/C1=NOCCO1)c1ccccc1Oc1ncnc(Oc2ccccc2Cl)c1F", "AC50": "3.51 µM (active)"}, {"smiles": "CS(=O)(=O)c1ccc(C(=O)C2C(=O)CCCC2=O)c([N+](=O)[O-])c1", "outcome": "inactive"}, {"smiles": "COC(=O)N(C(=O)N1CO[C@@]2(C(=O)OC)Cc3cc(Cl)ccc3C2=N1)c1ccc(OC(F)(F)F)cc1", "outcome": "inactive"}, {"smiles": "CNC(=O)Oc1cccc2ccccc12", "outcome": "inactive"}, {"smiles": "CCN(CC)c1nc(C)cc(OP(=S)(OC)OC)n1", "AC50": "79.4 µM (active)"}, {"smiles": "CCNC(=O)NC(=O)C(C#N)=NOC", "outcome": "inactive"}, {"smiles": "CC1(C)C(C=C(Cl)Cl)C1C(=O)OC(C#N)c1cccc(Oc2ccccc2)c1", "note": "(stereo not drawn)", "outcome": "inactive"}, {"smiles": "CCOP(=O)(OCC)Oc1nc(Cl)c(Cl)cc1Cl", "outcome": "inactive"}, {"smiles": "COP(=O)(OC)O/C(C)=C/C(=O)N(C)C", "outcome": "inactive"}, {"smiles": "CS(=O)(=O)c1cc(C(F)(F)F)ccc1C(=O)c1cnoc1C1CC1", "outcome": "inactive"}, {"smiles": "CN/C(=N\\[N+](=O)[O-])NCc1cnc(Cl)s1", "outcome": "inactive"}]}]}
